Screening results as filed in PubChem BioAssay.
TRHR agonist – TRH receptor (human) agonism. 360,000 compounds, 0.18% hits. activation, % at 2 µM. P34981. TRHR cells, calcium flux fluo-8, FDSS agonist mode; also: 0% is about no effect
Target sequence (P34981 whole entry, looked up): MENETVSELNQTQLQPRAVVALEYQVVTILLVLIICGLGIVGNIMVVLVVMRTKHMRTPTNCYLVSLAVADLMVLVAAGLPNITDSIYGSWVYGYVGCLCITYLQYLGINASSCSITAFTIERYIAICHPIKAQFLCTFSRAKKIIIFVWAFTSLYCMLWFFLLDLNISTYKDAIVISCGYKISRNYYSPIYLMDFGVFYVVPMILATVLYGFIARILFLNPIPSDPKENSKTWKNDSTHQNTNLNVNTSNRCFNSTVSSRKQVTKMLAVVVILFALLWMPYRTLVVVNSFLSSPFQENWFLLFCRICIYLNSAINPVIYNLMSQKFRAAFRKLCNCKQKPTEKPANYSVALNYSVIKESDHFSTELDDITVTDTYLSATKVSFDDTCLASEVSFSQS
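In this calcium-flux screen, cells bearing human TRHR are dye-loaded with fluo-8, baselined for 10 cycles, then exposed to library compounds; positive kinetic calcium responses during the agonist phase mark hits, with TRH as control.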
TRHR enhancer – allosterically enhances the human TRH receptor; P34981; TRHR cells, fluo-8 calcium fluorescence, EC20 TRH enhancement; enhancement, % at 2 µM; 360,000 compounds, 0.66% hits; AID 493056; in the data active = enhancement above about 30%; also: 0% is about no effect
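Enhancer read-out: after compound pinning and an initial kinetic agonist-mode read, an EC20 of TRH (10 nM final) was injected and fluo-8 calcium signal (Ex 480/Em 530) followed at 1 s/cycle for 100 cycles in TRHR-expressing cells.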
LDHA inh – inhibitors of human lactate dehydrogenase A; purified LDHA, NADH/diaphorase-resazurin fluorescence; stronger effect = lower value; activity change, % (values are at about 110 or 230 µM); P00338; 480,000 compounds, 0.15% hits; AID 1347041; in the data active = activity change below about -30%;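 also: plate controls were DMSO wells for no effect and wells without enzyme for full effect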
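Human LDH5 at 2 nM final in Tris HCl pH 7.4 with 0.06 mM NADH and 0.2 mM pyruvate, reacted 5 minutes at room temperature. Remaining NADH coupled via diaphorase/resazurin; resorufin fluorescence read at 0 and 20 minutes, normalized to enzyme-free and DMSO wells.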
D1 ag – activates the human D1 dopamine receptor | HEK293 T-REx D1 cells, calcium flux, agonist mode | activation, % at 2 µM | 360,000 compounds, 1% hits; also: 0% is about no effect
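Agonism was scored from calcium flux recorded over 180 s (1 read/s) after pintool compound addition, following a 10-cycle baseline. Cells were inducible force-coupled HEK293 TREx D1, plated overnight at 30 C and loaded with no-wash calcium dye.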
D1 PAM – human D1 dopamine receptor positive modulation; HEK293 TREx D1 cells, calcium flux, dopamine EC20 potentiation; 360,000 compounds, 0.036% hits; potentiation, % at 10 µM; P21728; in the data active = potentiation above about 30%; also: 0% is about no effect
D1 antagonist – blocks dopamine activation of the human D1 receptor; P21728; HEK293 TREx D1 cells, calcium flux, dopamine EC80; stronger effect = lower value; activity change, negative = inhibition, % at 10 µM; 360,000 compounds, 3.2% hits; in the data active = activity change below about -30%; also: % is scaled to controls: 0 for no effect and ±100 for the full control effect
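Calcium flux readout: force-coupled, inducible Hek293 Trex D1 line, cells induced overnight at 30 C with tetracycline, dye-loaded 30–90 min at RT. Antagonism scored against EC80 dopamine challenge given 180 s after compound.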
The depositor's hits bear a star; · = no result given. A selection: hits, their analogues and other compounds. The true share with any hit is near 3.6%. Rule as the data show it, unless noted: active = activation above about 30%; inactive = the rest.

SMILES	TRHR agonist	TRHR enhancer	LDHA inh	D1 ag	D1 PAM	D1 antagonist
C=CCNC(=O)NC(=O)COC(=O)c1ccc(COC)cc1	·	·	2.5	·	·	·
CCCCNC(=O)Cc1n[nH]c(=O)c2ccccc12	·	·	-0.1	·	·	·
CCC(NC(=O)C(C)(C)C)c1ccccc1 (stereo not drawn)	·	·	6.2	·	·	·
CCOc1ccc(-n2nc3cc(C)c(NC(=O)c4ccc(Br)o4)cc3n2)cc1	·	·	1.5	·	·	·
COc1ccc(NC(=S)Nc2ccc3snnc3c2)cc1	0.3	-8.4	17.8	4.0	-5.3	-12.6
COc1ccccc1CCNC(=O)c1csc2ccccc12	·	·	8.8	·	·	·
CCOC(=O)C1CCCN(C(=O)CC(C)c2ccccc2)C1 (stereo not drawn)	-0.6	2.7	2.1	4.7	4.3	-32.5*
OCCN(CCO)CC(O)COc1ccc(C23CC4CC(CC(C4)C2)C3)cc1 (stereo not drawn)	0.3	1.9	1.9	31.2*	2.0	22.7
CCOc1ccc(/C=C/C(=O)c2ccc(Br)cc2)cc1OC	·	·	0.4	·	·	·
CC(=O)N1CCN(S(=O)(=O)c2cccc(C(=O)Nc3cc(C(F)(F)F)ccc3N3CCOCC3)c2)CC1	0.8	8.0	-2.5	-0.1	-10.2	-30.8*
CSC1=N/C(=C\c2cccc(Oc3ccccc3)c2)C(=O)S1	·	·	13.9	·	·	·
COc1cccc(Cn2cccc(NC(=O)NC3CCCCC3)c2=O)c1	-1.2	18.5	10.2	1.3	-7.8	-31.1*
N#CCC(CNc1ncc(C(F)(F)F)cc1Cl)OC(=O)c1ccc(Cl)cc1Cl (stereo not drawn)	0.5	-2.0	1.9	30.8*	-2.5	9.2
O=C(COc1ccc(F)cc1)Nc1ccc2c(c1)OCCO2	-0.5	-4.1	-4.7	0.9	-6.9	-14.8
O=C(Nc1ccc(Cl)cc1)c1ccc(OCC2CCCO2)cc1 (stereo not drawn)	0.5	16.2	-8.3	3.6	-3.9	-65.8*
CCOC(=O)c1ccc(NCc2ccc(N(C)C)cc2)cc1	-1.6	4.3	4.8	5.3	-11.2	-35.4*
O=C(CC1CC2CCC1C2)NCC12CC3CC(CC(C3)C1)C2 (stereo not drawn)	·	·	-0.2	·	·	·
CCN(c1ccccc1)S(=O)(=O)c1ccc(NC(=O)c2nc(S(C)(=O)=O)ncc2Cl)cc1	1.1	-0.9	-3.7	1.6	-6.6	-34.4*
Cc1cc(C(=O)OCC(=O)Nc2ccccc2C(C)C)c2ccccc2n1	·	·	-39.9*	·	·	·
C/C(=N\NC(=S)NCc1ccccc1)c1ccc2c(c1)OCCO2	-0.9	-1.0	-1.1	8.5	-5.5	-31.4*
CCOc1ccc(N2C(=O)/C(=C\c3ccc(O)c(OC)c3)S(=O)(=O)C2c2cccc([N+](=O)[O-])c2)cc1 (stereo not drawn)	0.1	6.9	-3.0	1.5	0.0	6.3
COc1cccc(/C=C/C(=O)OCC(=O)NCC2CCCO2)c1OC (stereo not drawn)	0.4	10.3	-7.4	5.3	5.0	-34.1*
COc1ccc(C(=O)NC2CCCNC2=O)cc1S(=O)(=O)N(C)C (stereo not drawn)	·	·	1.2	·	·	·
CCN(CC)CCNc1nc2c(c(=O)n(C)c(=O)n2C)n1CC(O)COc1ccccc1C (stereo not drawn)	·	·	0.9	·	·	·
O=c1c2ccc(F)cc2sn1-c1ccccc1	·	·	-13.4	·	·	·
SMILES	TRHR agonist	TRHR enhancer	LDHA inh	D1 ag	D1 PAM	D1 antagonist
Clc1ccc2c(c1)C(N1CCNCC1)=Nc1ccccc1O2	0.5	8.4	-5.5	19.8	-5.8	-71.2*
Cc1ccc(C(=O)OCn2ncc(Cl)c(Cl)c2=O)cc1	-1.3	7.0	2.4	12.9	-7.7	-47.6*
COc1ccc(Br)cc1CN(C)CC(=O)Nc1cc(Cl)ccc1Cl	1.4	-0.3	-3.6	6.1	1.5	-31.2*
O=C(CCCN1C(=O)NC2(CCCC2)C1=O)Nc1ccc(F)cc1	-0.3	-3.1	-2.3	0.1	-7.2	-38.0*
O=C(NCCc1ccccc1)c1ccc(CSc2nc3ccncc3n2Cc2ccccc2)cc1	0.3	18.0	-6.8	4.4	-4.9	-31.1*
O=C(Nc1ccc2c(c1)CCCN2C(=O)c1cccs1)c1cccc(F)c1	-0.1	-16.4	0.0	6.5	-4.9	-36.4*
Cc1ccc(-c2cc(C(=O)OCC(=O)N3CCCC3)c3ccccc3n2)o1	·	·	1.4	·	·	·
N#C/C(=C\c1ccc(N2CCCCC2)o1)C(=O)Nc1cccc(Br)c1	107.7*	-8.1	-11.7	427.6*	-12.5	-12.5
N#C/C(=C(/O)c1ccc2c(c1)OCO2)c1nc2cc(C(F)(F)F)ccc2s1	-0.6	-6.4	-2.3	15.3	-2.7	-41.2*
CSc1ccc(C)c(C(=O)NCC(C)C)c1	·	·	-2.2	·	·	·
Cc1cc(C(=O)COc2ccccc2Cl)c(C)n1-c1ccc2c(c1)OCO2	0.5	-1.9	3.0	2.1	-5.5	-0.2
COc1ccc(NC(=O)c2cccs2)cc1	0.0	-2.5	-0.7	2.4	-6.5	-8.9
Cc1ccc2c(c1)N(C(=O)C1CCN(S(=O)(=O)c3c(C)noc3/C=C/c3ccccc3F)CC1)CCO2	0.6	-5.9	-8.9	10.1	-0.1	-38.6*
O=C(Nc1nnc(C2=COCCO2)o1)c1ccc(Cl)cc1	-0.1	11.8	4.0	-0.5	5.1	-21.5
Cc1ccc(C)n1-c1ccc(C(=O)NCc2ccncc2)cc1	2.0	30.8*	-1.6	4.8	-4.7	8.3
COc1ccc(/C=C/C(=O)NC(=S)NCC2CCCO2)cc1 (stereo not drawn)	0.9	-5.7	-7.1	5.4	-17.6	-47.6*
O=C(C/C=N\OCc1ccc([N+](=O)[O-])cc1)Nc1ccccc1	-1.4	-5.8	-5.8	6.8	-8.9	-17.3
Cc1ccnc(NS(=O)(=O)c2cc(-c3cc(C)no3)ccc2C)c1	0.1	3.7	-11.9	0.5	-4.7	15.9
CC1CCCCC1NC(=O)c1nn(C)c(=O)c2ccccc12 (stereo not drawn)	0.5	2.2	-1.1	0.0	-4.8	-31.9*
Cn1cc(C(C(=O)O)N2CCN(Cc3ccncc3)CC2)c2ccc(C(=O)O)cc21 (stereo not drawn)	·	·	3.4	·	·	·
CCC1(c2ccc(F)cc2)NC(=O)N(CC(=O)c2cc(C)n(C3CC3)c2C)C1=O (stereo not drawn)	8.3	-6.6	-4.8	41.3*	-1.8	-2.8
Cc1cnc(C(=O)OCC(=O)Nc2ccc(C)c(S(=O)(=O)N3CCCCCC3)c2)cn1	-0.5	33.0*	-2.4	1.4	-2.2	11.8
